# Compound activity (PubChem BioAssay)
# KLK7 zymogen act = proKLK7 (human) activation, primary screen; P49862; purified proKLK7, EDANS-DABCYL substrate fluorescence; 100% is mature enzyme control, 0% vehicle; activation, % at 7 µM; actives 0.9% (n = 370,000); AID 652039;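 active = activation above the mean of all tested compounds plus 3 SD, computed per campaign excluding outliers beyond control limits, cut at about 13% in these data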
# Target sequence (P49862 whole entry, looked up): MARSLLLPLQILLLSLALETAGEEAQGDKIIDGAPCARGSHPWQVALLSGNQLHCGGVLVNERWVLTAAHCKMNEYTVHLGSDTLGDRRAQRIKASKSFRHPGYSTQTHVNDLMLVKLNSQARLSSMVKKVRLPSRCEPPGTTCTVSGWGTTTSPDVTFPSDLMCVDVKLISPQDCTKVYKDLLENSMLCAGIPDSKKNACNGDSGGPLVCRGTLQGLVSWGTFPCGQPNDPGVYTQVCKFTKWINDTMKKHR
# SMARCA2 activ = SMARCA2 function activation, primary screen | MG213 cells, MMTV-luciferase reporter, dexamethasone, overnight | activation, % at 9.1 µM | actives 1% (n = 370,000) | AID 652017; in the data active = activation above about 7.8%;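 also: 0% = vehicle wells and 100% = reference activator wells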
# FXN GAA850 act = frataxin GAA850 promoter activation | activation, % at 6 µM | actives 0.56% (n = 360,000) | HEK293 lucGAA850 FXN promoter luciferase reporter, 24 h; percent of 10 µM SAHA response;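 active = activation above the average of all compounds screened plus 3 SD, cutoff fixed separately per campaign, cut at about 7.5% in these data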;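 also: 0% = DMSO wells and 100% = 10 µM SAHA wells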
# FAS TE block = FAS thioesterase (human) inhibition; recombinant FAS-TE, OMFH fluorogenic substrate, fluorescence endpoint; inhibition, % at 15 µM; actives 0.67% (n = 360,000);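 active = compounds whose normalised, plate-corrected inhibition of enzyme fluorescence in the single-dose primary screen is 50% or more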;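 also: 0% = DMSO with enzyme and 100% = substrate without enzyme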
# FAS-TE conf = confirmation of human fatty acid synthase thioesterase inhibitors | shares compounds with FAS TE block | recombinant FAS-TE, OMFH fluorogenic substrate, fluorescence | inhibition, % at 15 µM | actives 45% (n = 2,300);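 active = compounds inhibiting the enzyme by at least 50% at 15 µM in any one of the replicates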;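 also: 0% = enzyme with DMSO only and 100% = wells lacking enzyme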
# Numbers without * were called inactive; / = not tested or not shown. In the library only some 2.9% were active in any assay of this set; here they are far more common.
SMILES,KLK7 zymogen act,SMARCA2 activ,FXN GAA850 act,FAS TE block,FAS-TE conf
N#C/C(=C\c1ccc(O)cc1)C(=O)NCc1ccccc1,0,0,1,-4,/
O=C(O)c1cc(NN=Nc2cccc([N+](=O)[O-])c2)cc([N+](=O)[O-])c1,-1,1,-1,12,/
COc1ccc(NC(=O)C2(C)CCN2C(=O)Cc2ccccc2)cc1OC (stereo unspecified),1,-1,2,-5,/
C=CCNc1nc(-c2ccc(Cl)cc2)cs1,0,3,4,14,/
COc1cc2c(cc1OC)C(=O)N1[C@H]3c4cc(Cl)ccc4OC[C@@H]3[C@H](c3ccccc3)[C@]1(C)C(=O)N2,-2,-1,-6,86*,40
Cc1ccc([C@H]2C[C@H](n3cc(COC(=O)c4ccccc4)nn3)[C@@H](O)CN2C(=O)C2CCCCC2)cc1,0,-3,1,9,/
O=C(NC1CCCCC1)N(c1ccccc1)c1nnc(-c2cccc([N+](=O)[O-])c2)s1,0,3,6,70*,63*
CNC(=S)N(Cc1ccc(OC)cc1)C1CC(=O)N(c2ccc(Cl)cc2)C1=O (stereo unspecified),0,-3,-1,62*,70*
COc1cc2c(cc1NC(=O)C(C)N1CCN(S(=O)(=O)c3ccccc3[N+](=O)[O-])CC1)oc1ccccc12 (stereo unspecified),0,5,0,54*,12
CCOc1ccc2[nH]c(=O)c(CN(Cc3ccc(C)cc3)C(=O)N3CCCC3)cc2c1,0,5,0,-3,/
COc1cc(OC)c(N2CC(C(=O)NCCC3=CCCCC3)CC2=O)cc1Cl (stereo unspecified),0,-1,-1,61*,67*
CCCSc1cc(N2CCN(C)CC2)nc(-c2ccc(OC)cc2)n1,0,-1,0,2,/
O=C(Nc1ccc(Cl)cc1)c1nc[nH]c1C(=O)NCCN(CCNC(=O)c1[nH]cnc1C(=O)Nc1ccc(Cl)cc1)CCNC(=O)c1[nH]cnc1C(=O)Nc1ccc(Cl)cc1,/,/,0,58*,9
COC(=O)C1=C(C(=O)OC)[C@]2([C@H]3CCCCN[C@@H](Cc4ccccc4)C(=O)N3Cc3ccccc3)C=C[C@H]1O2,0,0,-4,75*,11
Cc1ccc(-c2nnn(CC(=O)N3CCCCC3)n2)c(-n2cnnn2)c1,-1,-8,-3,-6,/
CC(C)C[C@@H]1COc2cccc(N(C)CCO)c2S(=O)(=O)N1,0,2,/,-7,/
O=[N+]([O-])c1ccc(CSc2ccc(S(=O)(=O)N3CCCC3)cn2)cc1,/,/,0,58*,54*
COc1ccc(C2=NN(CN3C(=O)C(=O)c4ccccc43)C(c3cccc([N+](=O)[O-])c3)C2)cc1 (stereo unspecified),0,0,2,60*,60*
Cc1ccc(S(=O)(=O)Nc2nc3ccccc3nc2Nc2cccc(S(=O)(=O)N3CCCC3)c2)cc1,0,-1,3,14,/
CC(C)(C)c1cc(Br)c(O)c(N=Nc2ccc(S(=O)(=O)N3CCOCC3)cc2)c1,0,-1,3,84*,49*
COc1cc(/C=C2\SC(=O)N(Cc3ccc(Cl)cc3)C2=O)cc([N+](=O)[O-])c1O,0,0,1,72*,38
O=C(COC(=O)c1cc([N+](=O)[O-])ccc1Cl)NC1CCCC1,0,0,0,80*,87*
O=C(Cn1nc(-c2ccco2)ccc1=O)Nc1ccc(Cl)c(Cl)c1,1,-2,-2,59*,36*
Cc1c(Cl)c([N+](=O)[O-])nn1CCCC(=O)Nc1cccc(Cl)c1,0,-1,-1,51*,42*
Cc1ccc(S(=O)(=O)N2C[C@H]3[C@H]4C(=O)N(c5ccccc5)C(=O)[C@H]4CC(=O)[C@H]3[C@@H]2c2cccc3ccccc23)cc1,0,-5,/,84*,46*
Cn1c(SCc2ccccc2)nc(C(F)(F)F)cc1=O,-1,0,3,21,/
Cc1cc(-c2ccc(Cl)cc2)n2nc(N)nc2n1,6,2,1,-5,/
COc1ccc(S(=O)(=O)N(C)C)cc1NC(=O)[C@H](Cc1ccccc1)N1C(=O)c2ccccc2C1=O,0,-1,1,65*,38
CC1(C)COC(/C=C/c2ccc([N+](=O)[O-])cc2)=N1,0,-1,3,-5,/
